The text below walks through data of PubChem BioAssay (Tox21).

Structures are written as SMILES. Records with an inconclusive call do not appear. Values without a mark were called inactive. Active and inactive are the calls of the source. Unless noted, the call rests on the fitted dose curve; in most records, active means well fitted curve in the direction sought with a large enough effect in the repeat runs; inconclusive means weak or mixed curves; inactive means no such curve, though single readings can be large; an effect the other way counts as inactive or inconclusive.

The nature of test [1]: qHTS assay to identify small molecule agonists of the peroxisome proliferator-activated receptor delta (PPARd) signaling pathway - cell viability counter screen (AID 743211). Further: nearly all actives have a fitted effect of over 55% in size. Further: potency means the concentration at half of the fitted maximal effect. A digest of the protocol: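 Read-out: CellTiter-Glo luminescence, 30 min RT, measured in the same wells as the beta-lactamase reporter. Cells: GeneBLAzer PPAR delta UAS-bla HEK293H, 3000 cells/well, compound exposure 17 h at 37C.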
In general terms: In qHTS, concentration-response curves come from the screen itself.

Test [2] in a line: qHTS assay to identify small molecule agonists of the farnesoid-X-receptor (FXR) signaling pathway - cell viability counter screen (AID 743218). Further: nearly all actives have a fitted effect of over 45% in size. Further: potency means the concentration at half of the fitted maximal effect. In short, it runs like this: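 Luminescence from CellTiter-Glo, read after 30 min at RT, reports viability of GeneBLAzer FXR-UAS-bla HEK 293T cells treated 16 h with compounds in the wells used for the beta-lactamase reporter.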
Test [3] can be described thus: qHTS assay to identify small molecule antagonists of the farnesoid-X-receptor (FXR) signaling pathway - cell viability counter screen (AID 743221; active means well fitted cell-killing curve with a large enough effect in the repeat runs, not every such curve was filed as active; further: nearly all actives have a fitted effect of over 50% in size; further: potency means the concentration at half of the fitted maximal effect). In short, it runs like this: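 HEK 293T FXR-bla cells, 5 h pre-incubation; compound + CDCA 50 uM final, 16 h, 37 C; beta-lactamase FRET read first, then CellTiter-Glo luminescence, 30 min RT.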
Test [4] addresses Vitamin D3 receptor (Homo sapiens) (UniProt P11473). Description: qHTS assay to identify small molecule antagonists of the vitamin D receptor (VDR) signaling pathway (AID 743223; active means well fitted inhibition curve with a large enough effect in the signal ratio in the repeat runs, not every such curve was filed as active; the % refers to the signal ratio; further: potency means the concentration at half of the fitted maximal effect). A digest of the protocol:
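Beta-lactamase reporter read-out: FRET substrate fluorescence after 2 h at room temperature, following 16 h exposure of VDR-bla cells to test compound plus 3 nM (final) 1alpha,25-dihydroxyvitamin D3 agonist at 37C.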

Test [5] is described as follows: qHTS assay to identify small molecule antagonists of the vitamin D receptor (VDR) signaling pathway - cell viability counter screen (AID 743225). Further: nearly all actives have a fitted effect of over 50% in size. Further: potency means the concentration at half of the fitted maximal effect. A digest of the protocol: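 Viability counter screen run in the same wells as the beta-lactamase reporter assay: HEK 293T VDR-UAS-bla cells, 16 h compound exposure at 37C with 3 nM (final) 1-alpha,25-dihydroxyvitamin D3. CellTiter-Glo luminescence, 30 min, room temperature.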

Test [6] can be described thus: qHTS assay to identify small molecule antagonists of the retinoid-related orphan receptor gamma (ROR-gamma) signaling pathway - cell viability counter screen (AID 1159520). Further: nearly all actives have a fitted effect of over 50% in size. Further: potency means the concentration at half of the fitted maximal effect. In short, it runs like this: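 Tet-on ROR gamma CHO cells were given compounds for 2 hr, then doxycycline hyclate at 1 uM final, and incubated 16 hr at 37 C. Viability was measured as ATP content by CellTiter-Glo luminescence.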

Test [7] can be described thus: qHTS assay to identify small molecule agonists of the AP-1 signaling pathway - cell viability counter screen (AID 1159525; calls by dose curve; further: nearly all actives have a fitted effect of over 55% in size). A digest of the protocol:
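Same-well cytotoxicity counter screen of the Tox21 10K library in ME-180 cells. The readout is ATP-dependent luminescence after 5 h compound treatment. Data are normalised to DMSO and tetra n-octyl ammonium bromide controls.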

Test [8] is described as follows: qHTS assay to identify small molecule antagonists of the retinoid acid receptor (RAR) signaling pathway - cell viability counter screen (AID 1159551). Further: nearly all actives have a fitted effect of over 35% in size. In short, it runs like this:
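C3RL4 RARE-luciferase line; cpds + retinol 1 uM final, 6 h, 37 C/5% CO2; CellTiter-Glo ATP luminescence, 30 min RT.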

Test [9] is described as follows: qHTS assay to identify small molecule antagonists of the retinoic acid receptor (RAR) signaling pathway (AID 1159552; further: nearly all actives have a fitted effect of over 50% in size; further: potency means the concentration at half of the fitted maximal effect). In short, it runs like this: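 Luminescence from a RARE luciferase reporter in C3RL4 cells served as read-out. Cells received compounds together with 1 uM final retinol and incubated 6 hr at 37 C before detection reagent was added for 30 min at room temperature.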

Test [10] concerns the target Bile acid receptor (Homo sapiens) (UniProt Q96RI1). As to the kind of experiment: qHTS assay to identify small molecule agonists of the farnesoid-X-receptor (FXR) signaling pathway (AID 743220; active means well fitted activation curve with a large enough effect in the signal ratio in the repeat runs, not every such curve was filed as active; the % refers to the signal ratio). In short, it runs like this:
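FXR-UAS-bla HEK 293T cells carrying a UAS-driven beta-lactamase reporter were plated for 5 h at 37C/5% CO2, then exposed to DMSO-dissolved Tox21 10K compounds for 16 h at 37C. A LiveBLAzer B/G FRET substrate was loaded for 2 h at room temperature before fluorescence reading.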

Test [11] in a line: qHTS assay to identify small molecule agonists of the AP-1 signaling pathway (AID 1159526; calls by dose curve).
Test [12] in a line: qHTS assay to identify small molecule agonists of the RXR signaling pathway - cell viability counter screen (AID 1159529). Further: nearly all actives have a fitted effect of over 50% in size. Further: potency means the concentration at half of the fitted maximal effect. In short, it runs like this:
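Luminescence from CellTiter-Glo (30 min, RT) measured viability in the same wells as the beta-lactamase reporter readout. Cells: GeneBLAzer RXR-alpha HEK 293T, 2% charcoal-stripped FBS. Compound exposure 16 hr, 37 C.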

Test [13] has as its target Peroxisome proliferator-activated receptor delta (Homo sapiens) (UniProt Q03181). As to the kind of experiment: qHTS assay to identify small molecule agonists of the peroxisome proliferator-activated receptor delta (PPARd) signaling pathway (AID 743212; calls by dose curve). In short, it runs like this:
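Tox21 library screened in GeneBLAzer PPARd UAS-bla HEK293H cells. After compound treatment at 37 C, a FRET-based beta-lactamase substrate was applied for 2 h and fluorescence recorded.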

Test [14] in a line: qHTS assay to identify small molecule antagonists of the peroxisome proliferator-activated receptor delta (PPARd) signaling pathway - cell viability counter screen (AID 743213). Further: nearly all actives have a fitted effect of over 50% in size. Further: potency means the concentration at half of the fitted maximal effect. A digest of the protocol: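 PPARd-bla HEK293H cells were treated with compounds plus agonist L165041 (300 nM final) for 17 h at 37 C. Viability was then read in the same wells by CellTiter-Glo luminescence after 30 min at room temperature.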

Test [15] concerns the target Peroxisome proliferator-activated receptor delta (Homo sapiens) (UniProt Q03181). Description: qHTS assay to identify small molecule antagonists of the peroxisome proliferator-activated receptor delta (PPARd) signaling pathway (AID 743215; active means well fitted inhibition curve with a large enough effect in the signal ratio in the repeat runs, not every such curve was filed as active; the % refers to the signal ratio;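 further: cells stimulated with agonist L165041 at 300 nM final during compound exposure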; further: potency means the concentration at half of the fitted maximal effect). In short, it runs like this:
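HEK293H GeneBLAzer PPARd UAS-bla reporter cells; cpd + L165041 300 nM final, 17 h 37 C; LiveBLAzer B/G FRET substrate 2 h RT; fluorescence intensity read-out. Antagonist mode.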

Test [16] addresses Vitamin D3 receptor (Homo sapiens) (UniProt P11473). As to the kind of experiment: qHTS assay to identify small molecule agonists of the vitamin D receptor (VDR) signaling pathway (AID 743222; calls by dose curve). In short, it runs like this:
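Beta-lactamase reporter readout (LiveBLAzer B/G FRET, 2 h RT) in VDR-bla cells after 16 h compound treatment at 37C, 5% CO2; cells pre-incubated 4 h before pin transfer of DMSO solutions.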

Test [17] is described as follows: qHTS assay to identify small molecule agonists of the vitamin D receptor (VDR) signaling pathway - cell viability counter screen (AID 743224). Further: nearly all actives have a fitted effect of over 50% in size. Further: potency means the concentration at half of the fitted maximal effect. In short, it runs like this: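 Cytotoxicity counter screen: VDR-bla cells, 16 h compound exposure at 37C, 5% CO2; CellTiter-Glo luminescence, 30 min RT, same wells as bla read.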
In test [18] the target is Nuclear receptor ROR-gamma (Homo sapiens) (UniProt P51449). As to the kind of experiment: qHTS assay to identify small molecule antagonists of the retinoid-related orphan receptor gamma (ROR-gamma) signaling pathway (AID 1159521; further: nearly all actives have a fitted effect of over 50% in size; further: potency means the concentration at half of the fitted maximal effect). A digest of the protocol: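 Luminescence readout (ONE-Glo, 30 min RT) after 16 h doxycycline induction; loss of signal scored as antagonism. CHO cells with TET-inducible RORγ and RORE-LUC reporter; compounds added 2 h before 1 uM final doxycycline.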

The target in test [19] is Retinoic acid receptor RXR-alpha (Homo sapiens) (UniProt P19793). As to the kind of experiment: qHTS assay to identify small molecule agonists of the RXR signaling pathway (AID 1159527; calls by dose curve; further: nearly all actives have a fitted effect of over 35% in size). In short, it runs like this: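 Agonist mode; 9-cis retinoic acid positive control. HEK 293T UAS-bla reporter cells, 2% charcoal-stripped FBS, 16 hr compound exposure at 37 C/5% CO2. LiveBLAzer B/G FRET substrate 2 hr RT; ex 405, em 460/530 nm.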
Sequence of Retinoic acid receptor RXR-alpha (Homo sapiens) (P19793 whole entry, looked up): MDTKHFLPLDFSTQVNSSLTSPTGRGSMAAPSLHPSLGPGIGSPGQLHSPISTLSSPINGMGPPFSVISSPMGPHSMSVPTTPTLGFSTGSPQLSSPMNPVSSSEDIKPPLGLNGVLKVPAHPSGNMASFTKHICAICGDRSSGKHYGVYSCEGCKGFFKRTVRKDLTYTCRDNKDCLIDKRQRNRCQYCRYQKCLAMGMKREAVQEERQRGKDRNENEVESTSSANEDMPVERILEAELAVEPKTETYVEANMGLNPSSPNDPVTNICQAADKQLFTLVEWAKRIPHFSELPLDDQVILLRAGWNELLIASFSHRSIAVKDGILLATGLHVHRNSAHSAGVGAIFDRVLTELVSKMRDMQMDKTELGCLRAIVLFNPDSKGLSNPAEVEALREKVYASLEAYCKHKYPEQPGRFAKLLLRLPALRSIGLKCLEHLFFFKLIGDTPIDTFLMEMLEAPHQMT

Test [20] concerns the target Bile acid receptor (Homo sapiens) (UniProt Q96RI1). Description: qHTS assay to identify small molecule antagonists of the farnesoid-X-receptor (FXR) signaling pathway (AID 743217; active means well fitted inhibition curve with a large enough effect in the signal ratio in the repeat runs, not every such curve was filed as active; the % refers to the signal ratio; further: potency means the concentration at half of the fitted maximal effect). A digest of the protocol:
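Read-out: beta-lactamase FRET fluorescence (LiveBLAzer B/G substrate, 2 h, room temperature) in GeneBLAzer FXR-UAS-bla HEK 293T cells. Compounds were co-dosed with 50 uM chenodeoxycholic acid (final) and incubated 16 h at 37 °C.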

Sequence of Vitamin D3 receptor (Homo sapiens) (P11473 whole entry, looked up): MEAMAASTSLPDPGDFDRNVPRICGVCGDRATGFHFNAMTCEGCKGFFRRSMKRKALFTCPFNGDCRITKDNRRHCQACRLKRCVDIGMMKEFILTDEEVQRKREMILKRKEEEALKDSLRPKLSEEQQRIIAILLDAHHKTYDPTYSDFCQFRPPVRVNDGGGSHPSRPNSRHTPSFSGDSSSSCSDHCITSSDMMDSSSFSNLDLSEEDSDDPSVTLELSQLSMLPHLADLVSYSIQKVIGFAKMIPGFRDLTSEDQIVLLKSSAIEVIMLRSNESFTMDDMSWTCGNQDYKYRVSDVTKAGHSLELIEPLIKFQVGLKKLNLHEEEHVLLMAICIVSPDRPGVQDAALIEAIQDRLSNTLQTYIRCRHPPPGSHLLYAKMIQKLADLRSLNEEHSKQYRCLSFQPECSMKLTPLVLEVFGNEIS
Sequence of Peroxisome proliferator-activated receptor delta (Homo sapiens) (Q03181 whole entry, looked up): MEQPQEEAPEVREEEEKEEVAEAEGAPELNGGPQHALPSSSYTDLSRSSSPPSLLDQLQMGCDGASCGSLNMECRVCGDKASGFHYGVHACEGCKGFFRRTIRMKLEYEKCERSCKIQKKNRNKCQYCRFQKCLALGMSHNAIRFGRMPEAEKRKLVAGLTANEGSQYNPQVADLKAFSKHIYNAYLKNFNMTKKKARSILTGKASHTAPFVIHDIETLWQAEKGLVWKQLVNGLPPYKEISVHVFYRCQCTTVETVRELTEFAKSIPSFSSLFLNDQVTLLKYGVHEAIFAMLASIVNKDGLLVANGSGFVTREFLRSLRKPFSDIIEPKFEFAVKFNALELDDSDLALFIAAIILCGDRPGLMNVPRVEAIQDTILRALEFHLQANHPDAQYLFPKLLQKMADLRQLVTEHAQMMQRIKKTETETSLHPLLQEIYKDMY
Sequence of Bile acid receptor (Homo sapiens) (Q96RI1 whole entry, looked up): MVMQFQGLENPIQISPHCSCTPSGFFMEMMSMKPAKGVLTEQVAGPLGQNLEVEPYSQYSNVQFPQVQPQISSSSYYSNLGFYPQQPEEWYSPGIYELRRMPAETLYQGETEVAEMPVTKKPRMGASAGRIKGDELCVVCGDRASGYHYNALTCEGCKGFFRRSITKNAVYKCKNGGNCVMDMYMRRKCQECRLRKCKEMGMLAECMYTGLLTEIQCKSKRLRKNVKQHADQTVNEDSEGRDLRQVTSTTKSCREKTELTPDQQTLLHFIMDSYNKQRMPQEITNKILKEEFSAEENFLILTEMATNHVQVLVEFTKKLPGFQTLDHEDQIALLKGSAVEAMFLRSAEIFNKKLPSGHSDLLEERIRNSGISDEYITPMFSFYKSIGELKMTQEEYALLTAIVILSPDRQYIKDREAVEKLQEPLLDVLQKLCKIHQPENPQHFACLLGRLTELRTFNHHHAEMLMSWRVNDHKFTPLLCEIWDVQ

Take `O=C(CCCCCCCCc1cccnc1)N1CCC(C=C(c2ccccc2)c2ccccc2)CC1`: the results for the Potency in test [1], in test [2] and in test [6] were 12.3 µM (active), 24.5 µM (active) and 68.6 µM (active), respectively. Further, the Potency entry in test [3], in [4], in test [5], in [7], in test [8] and in test [9] was “inactive” in each case.

As for `O=C1Cc2ccccc2C1`, the Potency result in test [9] is “inactive”.

On to `O=[N+]([O-])c1ccc(O)c2ncccc12`, for which the Potency result in [2], in test [3], in [5], in test [8] and in test [9] was “inactive” throughout. In [10], the call was inactive. The Potency in test [4] is 9.52 µM (active); in [6], 23.7 µM (active).

Take `O[Si](c1ccccc1)(c1ccccc1)c1ccccc1`: the Potency entry in test [7], in [11], in test [12] and in test [8] was “inactive” in each case.

Consider `CCCC(=O)c1cc(O)c(O)cc1O`, for which the Potency result in [7] and in test [12] was “inactive” each time.

For `O=C1CCCCCCCCCCCCCC1`, the Potency result in [1], in [14], in test [15], in [2], in test [3] and in test [4] was “inactive” throughout. The Potency entry in test [17], in [5], in test [18], in test [7], in test [11] and in test [19] was “inactive” in each case. For the same molecule, the Potency result in test [12], in test [8] and in test [9] was “inactive” each time. The molecule was classed as inactive in test [13] and in [16].

Regarding `CCCCCCCC/C=C\CCCCCCCC(=O)N(CCO)CCO`, the Potency is 43.5 µM (active) in test [1], 54.7 µM (active) in test [2] and 43.5 µM (active) in test [17]. The Potency entry in [14], in test [15], in test [20], in test [4], in [5] and in [8] was “inactive” in each case. Further, the Potency result in [9] was “inactive”. Further, the call in [16] was inactive.

For `CC1=C(/C=C/C(C)=C/C=C/C(C)=C\C(=O)O)C(C)(C)CCC1`, the Potency result in test [14], in test [17], in test [5], in [18], in test [7] and in test [11] was “inactive” throughout. Further, the Potency result in [8] and in test [9] was “inactive” each time.

In the case of `CN[C@H]1CC[C@@H](c2ccc(Cl)c(Cl)c2)c2ccc(S(N)(=O)=O)cc21`, the Potency in [1] is 6.92 µM (active); in [14], 12.3 µM (active); in [15], 34.7 µM (active); in test [20], 49 µM (active); in [2], 13.8 µM (active); in test [3] it was 24.5 µM (active). The Potency is 17.4 µM (active) in test [17], 21.9 µM (active) in [5], 54.5 µM (active) in test [18] and 27.5 µM (active) in test [12]. For the same molecule, the outcome in test [16] was inactive. In addition, the Potency result in test [7] and in test [8] was “inactive” throughout.

Regarding `CN1CCN(CCCN2c3ccccc3Sc3ccc(C(F)(F)F)cc32)CC1`, the Potency in [1] is 18.8 µM (active); in [14], 26.6 µM (active); in test [2], 26.6 µM (active); in test [3], 26.6 µM (active); in [5] it was 23.9 µM (active); in [9] it was 23.7 µM (active). Moreover, in test [10], the molecule was classed as inactive. The Potency result in test [6], in test [7] and in [8] was “inactive” in each case.

With `c1ccc(-c2nc3ccccc3[nH]2)cc1`, the Potency result in [7], in test [11], in [19] and in [9] was “inactive” in each case.

`Oc1cccc2c(O)cccc12`: the Potency in test [18] was 68.6 µM (active). Moreover, the Potency entry in test [19] and in test [8] was “inactive” each time.

Take `CCCCCCCCSCc1cc(C)c(O)c(CSCCCCCCCC)c1`: the Potency entry in test [6] and in test [8] was “inactive” in each case.

As to `O=C(N[C@H](CO)[C@H](O)c1ccc([N+](=O)[O-])cc1)C(Cl)Cl`, the Potency entry in test [1], in test [14], in test [2], in [6], in [11] and in test [19] was “inactive” throughout. The Potency entry in [12] and in [8] was “inactive” throughout. In test [13], the molecule was classed as inactive.

For `CCCCCCCCCCCCCCCCCCNC(=O)OC1CCN(C(=O)OC[C@H](COC(=O)N(Cc2cccc[n+]2CC)C(=O)c2ccccc2OC)OC)CC1`, the Potency in test [1] was 10.6 µM (active); in test [14], 33.5 µM (active); in test [2] it was 26.6 µM (active); in [17] it was 26.6 µM (active); in test [5], 21.3 µM (active); in test [18], 29.8 µM (active). Further, the Potency in [12] is 23.9 µM (active); in [9], 26.6 µM (active). Besides, the molecule was called inactive in test [13]. The Potency result in test [4] was “inactive”.

Take `Cc1cc(C)c(O)c(C(C)(C)C)c1`: the Potency entry in test [18], in test [7], in test [19] and in test [9] was “inactive” in each case.
